Experimental data as given in PubChem BioAssay (NCATS).
“And” between values parts separate entries of the source, which are not always exact repeats. Equal values may be shown once. Records with an inconclusive call do not appear. Entries that show only a call come without a potency. The source made the active and inactive calls. Unless noted, the call rests on the fitted dose curve; in most records, active means well fitted curve in the direction sought with a large enough effect; inconclusive means small, poorly fitted or top-dose-only effect, or another doubt; inactive means no such curve, though single readings can be large; an effect the other way counts as inactive or inconclusive. Where a SMILES comes first, the peptide text is derived from it. [ ]: non-standard residue; d: D form. pGlu = O=C1CC[C@@H](C(=O)O)N1; Thz = O=C(O)[C@@H]1CSCN1

Experiments:
[1] = qHTS assay for small molecule agonists of retinoid X receptor alpha signaling (AID 588544; calls by dose curve); conditions: HEK293T RXRa-UAS-bla, beta-lactamase reporter, 18 h; 530 nm emission
[2] = biological target: Retinoic acid receptor RXR-alpha (Homo sapiens) (UniProt P19793); test: as above; conditions: HEK293T RXRa-UAS-bla, beta-lactamase reporter, 18 h; series mostly up to 76.7 µM
[3] = biological target: Thyroid hormone receptor beta (Homo sapiens) (UniProt P10828); test: qHTS assay for small molecule agonists of thyroid hormone receptor beta signaling (AID 588545; calls by dose curve); conditions: TR-UAS-bla GripTite HEK 293, beta-lactamase ratio, agonist mode, 18 h, percent of T3 response, DMSO as zero; series mostly up to 76.7 µM
Outline: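 TR-UAS-bla-GripTite HEK 293 cells in medium with 2% charcoal/dextran FBS, 0.1 mM NEAA and 1 mM sodium pyruvate were treated with titrated compounds for 18 hrs at 37 C. Beta-lactamase reporter was read with CCF4 dye (ex 405, em 460/530 nm); EC50 from Hill fits.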

[4] = qHTS assay for small molecule antagonists of retinoid X receptor alpha signaling (AID 588546; active means well fitted inhibition curve with a large enough effect in the signal ratio, with a control signal flat, not every such curve was filed as active; the % refers to the signal ratio;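 further: cells stimulated with 9-cis-retinoic acid as agonist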); conditions: HEK293T RXRa-UAS-bla, beta-lactamase ratio, antagonist mode; measured here: W530 green channel, cytotoxicity proxy
Outline: (§1)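 Beta-lactamase reporter inhibition, read as CCF4 fluorescence ratio (ex 405, em 460/530 nm) after 2 h at RT. HEK293T UAS-bla cells, 2500/well, were stimulated with 9-cis-RA at 500 or 100 nM final alongside test compound for 18 h at 37 C.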

[5] = biological target: Retinoic acid receptor RXR-alpha (Homo sapiens) (UniProt P19793); test: as above; conditions: HEK293T RXRa-UAS-bla, beta-lactamase ratio, antagonist mode
Outline: as §1

[6] = biological target: Thyroid hormone receptor beta (Homo sapiens) (UniProt P10828); test: qHTS assay for small molecule antagonists of thyroid hormone receptor beta signaling (AID 588547; active means well fitted inhibition curve with a large enough effect in the signal ratio, with a control signal flat, not every such curve was filed as active; the % refers to the signal ratio;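 further: cells stimulated with 0.4 nM T3 agonist during compound exposure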); conditions: TR-UAS-bla HEK293, beta-lactamase ratio, antagonist mode, 18 h
Outline: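 TR-UAS-bla GripTite HEK293 cells in 2% charcoal/dextran FBS medium; compounds 0.59 nM to 92 uM with T3 at 0.4nM final, 18 h at 37 C. Beta-lactamase read by CCF4 fluorescence (460/530 nm); Hill fits gave IC50 and efficacy.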

[7] = biological target: Luciferin 4-monooxygenase (Photinus pyralis) (UniProt P08659); test: Biochemical firefly luciferase enzyme assay for NPC (AID 624030);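 further: purified P. pyralis luciferase at 10 nM with luciferin and ATP substrate; nearly all actives have a fitted effect of over 70% in size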; conditions: purified P. pyralis luciferase, luminescence, 5 min; series mostly up to 58.6 µM
Outline: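 Purified P. pyralis luciferase at 10 nM in 50 mM Tris Acetate (final), luminescence read within 5 minutes of enzyme addition to compounds. Activity normalised to PTC124 versus DMSO; concentration-response curves classed by r2, magnitude and activity.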

[8] = biological target: Voltage-gated inwardly rectifying potassium channel KCNH2 (Homo sapiens) (UniProt Q12809); test: qHTS Assay for Small Molecule Inhibitors of the Human hERG Channel Activity (AID 588834); conditions: U2OS BacMam hERG, FluxOR thallium flux fluorescence; series mostly up to 46.1 µM;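 further: lower thallium flux fluorescence means stronger hERG block; nearly all actives have a fitted effect of over 50% in size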; further: potency means the concentration at half of the fitted maximal effect
Outline: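 Measured: FluxOR fluorescence after thallium stimulation in U2OS cells transduced with hERG by baculovirus. Compounds pre-incubated around 10 min; medium Opti-MEM with 2% FCS. AC50 from Hill equation.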

[9] = S16 Schwann cell viability assay (CellTiter-Glo assay) (AID 624031); conditions: S16 rat Schwann cells viability, 24 h; series mostly up to 57.5 µM; further: nearly all actives have a fitted effect of over 70% in size; further: potency means the concentration at half of the fitted maximal effect
Outline: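 Counter-screen for cytotoxicity: parental S16 rat Schwann cells lacking the PMP22 reporters, treated 24 h with compound, viability from cellular ATP by CellTiter-Glo luminescence, normalized to DMSO (0%) and no-cell wells.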

[10] = qHTS for Inhibitors of the vitamin D receptor (VDR): Hit Validation using a Texas Red Assay (AID 602201); conditions: VDR coregulator binding, Texas Red fluorescence polarization; agonist-bound VDR ligand-binding domain; further: potency means the concentration at half of the fitted maximal effect
Description: The vitamin D receptor (VDR) is a ligand-activated transcription factor and is partially responsible for the regulation of the endocrine system. This includes the transcriptional regulation of genes involved in the production of the parathyroid hormone (PTH) and the regulation of the blood calcium level. High levels of PHT can cause hypercalcemia in the case of primary and tertiary hyperparathyroidism. The VDR-mediated gene regulation, activated by its ligand 1,25-dihydroxyvitamin D3 (1,25-(OH)2D3), is governed by the recruitment of coactivators. Our hypothesis is that small molecules, with the ability to inhibit the interaction between VDR and certain coactivators, are able to selectively modulate VDR-mediated transcription. […]
In a collaboration between the University of Wisconsin, Milwaukee and the NIH Chemical Genomics Center (NCGC) a HTS-compatible enzymatic assay was developed. The assay uses fluorescence polarization as its read-out to measure the inhibition between VDR and coregulator peptide SRC2-3 exerted by small molecules. […]
Four microliter of either 1.5 uM VDR-LBD, […] LG19078, and 7 nM Texas Red (all final concentrations) in columns 1, 2, and 5 to 48 or 7 nM Texas Red in columns 3 and 4 are dispensed into black medium-binding solid bottom Greiner plates. […] It is then read on the Envision for a fluorescent polarization read-out (Ex 595 nm/Em 615 nm)

Sequence of Luciferin 4-monooxygenase (Photinus pyralis) (P08659 whole entry, looked up): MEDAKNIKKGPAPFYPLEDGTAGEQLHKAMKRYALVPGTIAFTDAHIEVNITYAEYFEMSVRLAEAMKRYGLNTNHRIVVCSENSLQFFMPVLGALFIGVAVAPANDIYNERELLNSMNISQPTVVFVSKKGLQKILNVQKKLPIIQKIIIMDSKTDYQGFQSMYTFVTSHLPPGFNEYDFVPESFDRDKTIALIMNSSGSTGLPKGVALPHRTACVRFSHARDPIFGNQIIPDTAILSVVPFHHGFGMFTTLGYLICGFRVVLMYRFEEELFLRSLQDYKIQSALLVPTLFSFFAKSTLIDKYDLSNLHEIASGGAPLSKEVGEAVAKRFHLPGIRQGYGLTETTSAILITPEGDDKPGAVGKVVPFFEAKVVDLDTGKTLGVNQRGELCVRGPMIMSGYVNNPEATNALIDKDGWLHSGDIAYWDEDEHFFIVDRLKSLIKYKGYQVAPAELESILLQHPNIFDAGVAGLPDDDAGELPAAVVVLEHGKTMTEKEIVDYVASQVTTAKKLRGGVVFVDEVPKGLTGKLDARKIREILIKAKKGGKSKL
Sequence of Thyroid hormone receptor beta (Homo sapiens) (P10828 whole entry, looked up): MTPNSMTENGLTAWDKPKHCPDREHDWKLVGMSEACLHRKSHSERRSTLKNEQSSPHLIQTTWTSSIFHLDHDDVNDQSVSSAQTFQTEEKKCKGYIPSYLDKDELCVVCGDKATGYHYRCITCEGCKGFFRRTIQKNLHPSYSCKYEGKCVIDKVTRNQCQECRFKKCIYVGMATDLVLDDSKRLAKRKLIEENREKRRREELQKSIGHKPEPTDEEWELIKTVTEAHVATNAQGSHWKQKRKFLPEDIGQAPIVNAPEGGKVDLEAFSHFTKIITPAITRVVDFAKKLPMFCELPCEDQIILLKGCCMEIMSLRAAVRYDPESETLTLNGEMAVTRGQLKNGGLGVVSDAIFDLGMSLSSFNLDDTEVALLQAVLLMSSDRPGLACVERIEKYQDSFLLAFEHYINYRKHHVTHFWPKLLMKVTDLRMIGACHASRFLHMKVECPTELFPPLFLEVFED
Sequence of Voltage-gated inwardly rectifying potassium channel KCNH2 (Homo sapiens) (Q12809 whole entry, looked up): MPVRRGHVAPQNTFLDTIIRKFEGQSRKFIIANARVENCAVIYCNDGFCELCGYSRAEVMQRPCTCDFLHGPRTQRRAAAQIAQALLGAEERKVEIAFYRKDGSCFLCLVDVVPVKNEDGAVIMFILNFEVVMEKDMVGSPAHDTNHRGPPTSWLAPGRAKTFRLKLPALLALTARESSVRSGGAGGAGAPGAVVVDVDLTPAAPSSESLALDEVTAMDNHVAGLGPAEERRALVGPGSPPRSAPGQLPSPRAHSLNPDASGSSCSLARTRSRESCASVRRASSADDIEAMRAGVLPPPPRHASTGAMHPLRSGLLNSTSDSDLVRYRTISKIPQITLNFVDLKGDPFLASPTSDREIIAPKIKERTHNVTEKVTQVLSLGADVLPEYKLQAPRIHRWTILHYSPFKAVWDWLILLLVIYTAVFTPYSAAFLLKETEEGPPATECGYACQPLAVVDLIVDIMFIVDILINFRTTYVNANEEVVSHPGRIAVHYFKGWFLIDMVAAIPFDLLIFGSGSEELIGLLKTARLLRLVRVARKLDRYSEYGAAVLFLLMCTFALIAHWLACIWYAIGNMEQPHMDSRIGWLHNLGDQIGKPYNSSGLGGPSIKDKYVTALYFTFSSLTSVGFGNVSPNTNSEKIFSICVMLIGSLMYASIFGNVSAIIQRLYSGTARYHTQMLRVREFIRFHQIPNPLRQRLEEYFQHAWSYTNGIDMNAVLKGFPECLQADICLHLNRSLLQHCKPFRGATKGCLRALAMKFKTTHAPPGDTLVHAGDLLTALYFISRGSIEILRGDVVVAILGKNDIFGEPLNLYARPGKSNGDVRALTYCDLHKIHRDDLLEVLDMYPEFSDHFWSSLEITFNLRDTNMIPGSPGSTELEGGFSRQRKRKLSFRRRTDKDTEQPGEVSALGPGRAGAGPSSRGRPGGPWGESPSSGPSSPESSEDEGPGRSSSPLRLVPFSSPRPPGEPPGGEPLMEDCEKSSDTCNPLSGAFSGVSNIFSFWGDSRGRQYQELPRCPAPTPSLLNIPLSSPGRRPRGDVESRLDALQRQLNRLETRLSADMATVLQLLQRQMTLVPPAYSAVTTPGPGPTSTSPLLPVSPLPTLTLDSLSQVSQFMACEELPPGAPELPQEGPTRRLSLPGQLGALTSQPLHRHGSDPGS
Sequence of Retinoic acid receptor RXR-alpha (Homo sapiens) (P19793 whole entry, looked up): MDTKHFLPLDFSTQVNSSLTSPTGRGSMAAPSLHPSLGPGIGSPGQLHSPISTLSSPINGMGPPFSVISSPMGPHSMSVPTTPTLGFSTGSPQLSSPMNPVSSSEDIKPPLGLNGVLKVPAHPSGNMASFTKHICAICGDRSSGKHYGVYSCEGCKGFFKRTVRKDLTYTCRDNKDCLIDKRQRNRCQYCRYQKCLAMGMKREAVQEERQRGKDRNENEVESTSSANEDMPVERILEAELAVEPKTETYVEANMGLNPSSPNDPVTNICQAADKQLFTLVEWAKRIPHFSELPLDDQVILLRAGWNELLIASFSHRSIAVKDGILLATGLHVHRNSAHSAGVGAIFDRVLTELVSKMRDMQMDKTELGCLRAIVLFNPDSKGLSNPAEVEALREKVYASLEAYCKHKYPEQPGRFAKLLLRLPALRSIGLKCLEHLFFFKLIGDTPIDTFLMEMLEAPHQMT

## N=C1N=C(N)c2cc3ccccc3cc21
[1]
  max response: 12.6%
[2]
  outcome: inactive
[3]
  outcome: inactive
[4]
  max response: -9.13%
[5]
  max response: 48.9% (inactive)
[6]
  activity change % (negative = inhibition): 8.6% (inactive)
[7]
  Potency: inactive

## O=C(O)[C@H](O)[C@@H](O)[C@H](O)[C@H](O)CO
[1]
  max response: -12.4%
[2]
  outcome: inactive
[3]
  outcome: inactive
[4]
  max response: -7.65%
[5]
  max response: 4.17% (inactive)
[6]
  activity change % (negative = inhibition): 19.6% (inactive)
[8]
  Potency: inactive
[7]
  Potency: inactive
[9]
  Potency: inactive

## Nc1ccc(O)c(C(=O)O)c1
[1]
  max response: -5.65% and -3.05%
[2]
  outcome: inactive
[4]
  max response: 7.86% and -11.8%
[5]
  max response: 19.2% (inactive) and -15.8% (inactive)
[8]
  Potency: inactive
[9]
  Potency: inactive

## CCCCC/C=C\CC(O)/C=C/c1cccc(CC(O)CCCCO)n1 (stereo unspecified)
[8]
  Potency: inactive

## CN(C)C(N)=NCCC[C@H](N)C(=O)O
[8]
  Potency: inactive

## Nc1ccc([N+](=O)[O-])cc1O
[1]
  max response: 5.77%
[2]
  outcome: inactive
[3]
  outcome: inactive
[4]
  max response: 3.08% and -8.59%
[5]
  max response: -3.43% (inactive) and -7.43% (inactive)
[6]
  activity change % (negative = inhibition): 10% (inactive) and 1.31% (inactive)
[8]
  Potency: inactive
[7]
  Potency: inactive

## O=C(O)/C=C\C(=O)O
[1]
  max response: -5.8%
[2]
  outcome: inactive
[3]
  outcome: inactive
[4]
  max response: 0.438%
[5]
  max response: 2.25% (inactive)
[6]
  activity change % (negative = inhibition): -2.36% (inactive)

## CC1(C)CCC=[N+]1[O-]
[8]
  Potency: inactive

## CN1CCC[C@H]1c1cccnc1
[3]
  outcome: inactive
[6]
  activity change % (negative = inhibition): -9.11% (inactive) and 5.66% (inactive)
[8]
  Potency: inactive

## CN(C)CCC(c1ccc(Cl)cc1)c1ccccn1 (stereo unspecified)
[1]
  max response: 8.67%
[2]
  outcome: inactive
[3]
  outcome: inactive
[4]
  max response: -0.244%
[5]
  max response: -3.52% (inactive)
[6]
  activity change % (negative = inhibition): -21.7% (inactive)
[7]
  Potency: inactive

## c1ccc2sc(SSc3nc4ccccc4s3)nc2c1
[1]
  max response: 3.36% and -4.21%
[2]
  outcome: inactive
[3]
  outcome: inactive
[4]
  max response: -0.16% and -14.1%
[5]
  max response: 0.434% (inactive) and -6.61% (inactive)
[6]
  activity change % (negative = inhibition): 20.1% (inactive) and 3.58% (inactive)
[8]
  Potency: inactive
[7]
  Potency: inactive
[9]
  Potency: inactive

## c1cnc2c(c1)ccc1cccnc12
[6]
  activity change % (negative = inhibition): -10.3% (inactive)
[8]
  Potency: inactive

## CC(C)OC(=O)c1cc(C(=O)OC(C)C)cc([N+](=O)[O-])c1
[4]
  max response: -0.986%
[5]
  max response: -4.84% (inactive)
[6]
  activity change % (negative = inhibition): 6.57% (inactive)
[7]
  Potency: inactive

## O=Nc1ccc2oc(=O)ccc2c1
[8]
  Potency: inactive

## O=C1CN(/N=C/c2ccc([N+](=O)[O-])o2)C(=O)N1
[3]
  outcome: inactive
[4]
  max response: 9.13%
[5]
  max response: 25.9% (inactive)
[8]
  Potency: inactive
[7]
  Potency: inactive
[9]
  Potency: inactive

## Cc1cc(NC(=O)Nc2ccc3c(ccn3C)c2)sn1
[8]
  Potency: inactive

## CC(C(=O)O)c1ccc(C(=O)c2ccccc2)s1 (stereo unspecified)
[8]
  Potency: inactive

## O=C(O)/C=C/C(O)c1ccc(Cl)cc1 (stereo unspecified)
[8]
  Potency: inactive
[7]
  Potency: inactive
[9]
  Potency: inactive

## CN=c1nc(-c2ccccc2)n(-c2ccccc2)s1
[8]
  Potency: 11.2 µM (active)

## N#C/C(=C\c1ccc(O)c(O)c1)C(=O)c1ccc(O)c(O)c1
[8]
  Potency: inactive

## CN1CC(=O)N/C1=N/C(=O)Nc1cccc(Cl)c1
[8]
  Potency: inactive
[7]
  Potency: inactive

## Cc1cc(O)c2ccccc2c1O
[8]
  Potency: inactive
[7]
  Potency: inactive
[9]
  Potency: 12.8 µM (active)

## CC(C)(C)NCC(O)COc1nsnc1N1CCOCC1 (stereo unspecified)
[8]
  Potency: inactive

## CCCCCC[C@@H](O)C/C=C\CCCCCCCC(=O)O
[8]
  Potency: inactive
[7]
  Potency: inactive
[9]
  Potency: inactive

## CCCCC1C(=O)N(c2ccccc2)N(c2ccc(O)cc2)C1=O (stereo unspecified)
[8]
  Potency: inactive
[10]
  Potency: 15.8 µM (active)

## O=C(O)[C@@H]1C[C@@H](C(=O)O)N1
[8]
  Potency: inactive

## O=c1[nH]c2cc(C(F)(F)F)ccc2n1-c1cc(C(F)(F)F)ccc1O
[8]
  Potency: inactive

## C=C(Nc1ccc(OCC)cc1)Nc1ccc(OCC)cc1
[8]
  Potency: 14.1 µM (active)
[7]
  Potency: inactive
[9]
  Potency: inactive

## CCCC(=O)OC[C@@H](OC(=O)CCC)[C@@H](OC(=O)CCC)[C@H](Cn1c2nc(=O)[nH]c(=O)c-2nc2cc(C)c(C)cc21)OC(=O)CCC
[8]
  Potency: 10 µM (active)
[7]
  Potency: inactive

## O=C1CC[C@@H](C(=O)N2CSC[C@H]2C(=O)O)N1 ([pGlu]-[Thz]-OH)
[8]
  Potency: inactive
[7]
  Potency: inactive
[9]
  Potency: inactive

## CN1[C@@H](CC(=O)c2ccccc2)CCC[C@H]1C[C@H](O)c1ccccc1
[8]
  Potency: 1.41 µM (active)
[7]
  Potency: inactive
[9]
  Potency: inactive

## O=C(O)Cc1ccc(-c2ccccc2)cc1
[8]
  Potency: inactive
[7]
  Potency: inactive
[9]
  Potency: inactive

## O=c1[nH]c2ccccc2n1CCCN1CCN(C(c2ccccc2)c2ccccc2)CC1
[8]
  Potency: 3.55 µM (active)
[7]
  Potency: inactive

## N#C/C(=C\c1c[nH]c2ccccc12)C(=O)c1ccc(O)c(O)c1
[8]
  Potency: inactive

## O=c1[nH]c2cc(Cl)c(Cl)cc2[nH]c1=O
[8]
  Potency: inactive

## CC1(C)C[C@@H]1C(=O)N/C(=C\CCCCSC[C@H](N)C(=O)O)C(=O)O
[8]
  Potency: inactive
[7]
  Potency: inactive
[9]
  Potency: inactive

## N.N.O=C(O)C1(C(=O)O)CCC1.[Pt]
[8]
  Potency: inactive
[7]
  Potency: inactive

## COc1cc2c3cc1Oc1cc(ccc1O)C[C@@H]1c4c(cc(OC)c(O)c4Oc4ccc(cc4)C[C@@H]3N(C)CC2)CC[N+]1(C)C
[8]
  Potency: inactive
[7]
  Potency: inactive
[9]
  Potency: inactive

## C#CC1(O)CC[C@H]2[C@@H]3CCC4=CCCC[C@@H]4[C@H]3CC[C@@]21C (stereo partly specified)
[8]
  Potency: inactive

## Cc1ccccc1CNc1ncnc2c1ncn2C1OC(CO)C(O)C1O (stereo unspecified)
[8]
  Potency: inactive
[7]
  Potency: inactive
[9]
  Potency: inactive

## CCCCCCCCCCCCCCCC(=O)NCC(COP(=O)([O-])OCC[N+](C)(C)C)OCC (stereo unspecified)
[8]
  Potency: inactive

## COc1cc(NC(C)CCCN)c2ncccc2c1 (stereo unspecified)
[8]
  Potency: inactive

## NCCSSCCN
[8]
  Potency: inactive

## C=CC(N)CCC(=O)O (stereo unspecified)
[8]
  Potency: inactive
[7]
  Potency: inactive
[9]
  Potency: inactive

## Ic1ccc(N2CCN(Cc3c[nH]c4ncccc34)CC2)cc1
[8]
  Potency: 1.12 µM (active)

## O=C(O)c1cc([N+](=O)[O-])ccc1NCCCc1ccccc1
[8]
  Potency: inactive
